Measured values taken from ChEMBL document CHEMBL1201862, “PubChem BioAssay data set” (2004).
Among all 57,000 sequences or so, about 2,500 (4.4%) were called active. Cut-off read from the data, not from the text of the source: active = GI50 up to about 1.1 µM and inactive = higher. Only a sample is shown. Potency and affinity values are given separately.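 Method: 48-hour compound exposure of cells in 96-well plates, five concentrations, linear interpolation of endpoints. GI50 marks 50% less growth.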

Each substance was assayed on UACC-257 (assay: NCI tumour cell line growth inhibition, 48 h).
“[Bis(aminomethyl)dimethylsilane]dichloroplatinum (II), CHEMBL2146201” gave a GI50 of 45.7 µM.
“[Bis(aminomethyl)ethylmethylsilane]tetrachloroplatinum(IV), CHEMBL2146192” gave a GI50 of 3.3 µM.
For “[Bis(aminomethyl)tetramethylenesilane]dichloropaltinum(II), CHEMBL2146205”, the GI50 was 59.7 µM.
“[Bis(aminomethyl)dimethylsilane]tetrachloroplatinum(IV), CHEMBL2146190” was tested, and the GI50 was 15.1 µM.
CISPLATIN, CHEMBL11359 showed a GI50 of 4.09 µM.
Work on “[Bis(aminomethyl)pentamethylenesilane]dichloropaltinum(II), CHEMBL2146202” yielded a GI50 of 6.81 µM.
With “cis-Bis[[(trimethylsilyl)methyl]amino]tetrachloroplatinum(IV), CHEMBL2146191” the GI50 was 5.31 µM.
With “[Bis(aminomethyl)pentamethylenesilane]tetrachloropaltinum(IV), CHEMBL2146204” the GI50 was 7.19 µM.
In the case of “mu-(1,7-nanodiamine-N,N')bis-(cis-aminedichloroplatimum (II)), CHEMBL2146215”, the GI50 is reported as 20.1 µM.
“[Bis(aminomethyl)diethylsilane]tetrachloroplatinum(IV), CHEMBL2146203” showed a GI50 of 4.79 µM.
“[Bis(aminomethyl)tetramethylenesilane]tetrachloropaltinum(IV), CHEMBL2146189” was tested, and the GI50 was 16.4 µM.
